Among the test systems are SR leukemia; RPMI-8226 leukemia; OVCAR-8 ovarian; OVCAR-5 ovarian; OVCAR-4 ovarian; SK-OV-3 ovarian; IGROV1 ovarian; HS 578T breast; NCI/ADR-RES ovarian; OVCAR-3 ovarian.
What all share (test): NCI-60 one-dose screen, 48 h (100 = growth as untreated, 0 = no growth, -100 = all killed)
Holding throughout (details): 10 µM unless noted

Compounds without any hit were thinned out: in the full panel of roughly 83,000, 20% have a hit.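 Each cell line was grown in a 96-well plate and treated with one concentration of compound for 48 hours. Values below 10 were considered active.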 A number with no mark means an inactive call. Calls of active or inactive are those of the source.

`CCCCCCCCCCCCC[C@H](O)C[C@H](O)[C@H](C)N`: the growth in the experiment on SR leukemia is -35.7% [1.25 µM] (active); with RPMI-8226 leukemia, 33.2% [1.25 µM]; with OVCAR-8 ovarian it was 89.7% [1.25 µM]; in the experiment on OVCAR-5 ovarian, 86.1% [1.25 µM]; in the experiment with OVCAR-4 ovarian it was 123% [1.25 µM]; with SK-OV-3 ovarian, 125% [1.25 µM]. For the same compound, the figures for the growth in the experiment on IGROV1 ovarian, in the experiment on HS 578T breast and in the experiment with NCI/ADR-RES ovarian were 133% [1.25 µM], 117% [1.25 µM] and 85.9% [1.25 µM], respectively.
`O=C(Nc1ccc2ncsc2c1)c1csc(Nc2ccc3[nH]ncc3c2)n1`: the growth with SR leukemia was 29.1%; with RPMI-8226 leukemia it was 13.6%; with OVCAR-8 ovarian, 45.7%; in the experiment with OVCAR-5 ovarian, 78.6%; with OVCAR-4 ovarian, 74.8%; in the experiment on SK-OV-3 ovarian it was 52.9%. For the same compound, the growth is 59.1% in the experiment with IGROV1 ovarian, 8.38% (active) with OVCAR-3 ovarian, 37.7% in the experiment on HS 578T breast and 56.9% in the experiment on NCI/ADR-RES ovarian.
As to `CCOC(=O)c1cnn(-c2ccc(S(N)(=O)=O)cc2)c1N`, the growth in the experiment with SR leukemia was 95.5%; with RPMI-8226 leukemia it was 94.1%; in the experiment with OVCAR-8 ovarian, 102%; in the experiment on OVCAR-5 ovarian, 89.2%; with OVCAR-4 ovarian it was 103%; in the experiment with SK-OV-3 ovarian, 104%. In addition, the growth in the experiment with IGROV1 ovarian was 97.9%; in the experiment on OVCAR-3 ovarian it was 134%; with HS 578T breast it was 110%; with NCI/ADR-RES ovarian, 96.1%.
On to `N=C(N)SCc1c2ccccc2c(CSC(=N)N)c2ccccc12`, for which the growth is -11.1% (active) with SR leukemia; 46% in the experiment with RPMI-8226 leukemia; 60.7% in the experiment on OVCAR-8 ovarian; 102% in the experiment with OVCAR-5 ovarian; 80.6% in the experiment with OVCAR-4 ovarian; 81.4% in the experiment on SK-OV-3 ovarian. Further, the growth with IGROV1 ovarian is 80.6%; in the experiment on OVCAR-3 ovarian, 93.5%; in the experiment on HS 578T breast, 85.5%; in the experiment on NCI/ADR-RES ovarian, 103%.
Turning to `CS(=O)(=O)Nc1cc(-c2ccc3ncnc(Nc4ccc(F)c(Cl)c4)c3c2)cnc1Cl`, the growth was 0.546% (active) in the experiment on SR leukemia; -24% (active) with RPMI-8226 leukemia; 15.8% with OVCAR-8 ovarian; 15.3% in the experiment on OVCAR-5 ovarian; 17.6% in the experiment on OVCAR-4 ovarian; -19.6% (active) with SK-OV-3 ovarian. Further, the growth was -14.1% (active) with IGROV1 ovarian, -22.6% (active) with OVCAR-3 ovarian, -11.5% (active) in the experiment with HS 578T breast and 34.2% in the experiment on NCI/ADR-RES ovarian.
In the case of `Cn1cc(-c2csc(-c3c[nH]c4ccc(F)cc34)n2)c2cnccc21`, the growth in the experiment with SR leukemia is -36% (active); in the experiment with RPMI-8226 leukemia, -35.5% (active); with OVCAR-8 ovarian it was -1.04% (active); with OVCAR-5 ovarian, -12.5% (active); in the experiment on OVCAR-4 ovarian it was 10.9%; with SK-OV-3 ovarian, 103%. Also, the growth is -37.1% (active) with IGROV1 ovarian, -38.1% (active) in the experiment with HS 578T breast and 11.5% in the experiment with NCI/ADR-RES ovarian.
With `Cc1oc2c(Cc3ccc(NC(=O)c4ccc(Cl)cc4)cc3)ncnc2c1C(=O)NO`, the growth is 71.2% in the experiment on SR leukemia; 92.4% with RPMI-8226 leukemia; 98.5% with OVCAR-8 ovarian; 103% in the experiment on OVCAR-5 ovarian; 109% in the experiment on OVCAR-4 ovarian; 94.1% with SK-OV-3 ovarian. For the same compound, the growth was 103% with IGROV1 ovarian, 95.8% with OVCAR-3 ovarian, 113% with HS 578T breast and 98.2% in the experiment on NCI/ADR-RES ovarian.
Turning to `COc1ccc(S(=O)(=O)Nc2cc(Sc3cccc4cccnc34)c(O)c3ccccc23)cc1`, the growth is 8.57% (active) in the experiment with SR leukemia; 5.31% (active) in the experiment with RPMI-8226 leukemia; 9.48% (active) in the experiment on OVCAR-8 ovarian; 42.3% in the experiment on OVCAR-5 ovarian; -99.4% (active) in the experiment with OVCAR-4 ovarian; 50.7% in the experiment on SK-OV-3 ovarian. Moreover, the growth with IGROV1 ovarian is 5.99% (active); in the experiment on OVCAR-3 ovarian, -81.8% (active); in the experiment with HS 578T breast, 47.2%; in the experiment on NCI/ADR-RES ovarian, 11.1%.
For `C#Cc1cc(C(=O)Nc2ccc(CN3CCN(C)CC3)c(C(F)(F)F)c2)ccc1C`, the growth in the experiment with SR leukemia is 58.7%; with RPMI-8226 leukemia, 59.5%; in the experiment with OVCAR-8 ovarian, 77.4%; in the experiment with OVCAR-5 ovarian it was 74.6%; in the experiment on OVCAR-4 ovarian it was 72.3%; in the experiment on SK-OV-3 ovarian it was 93.2%. Further, the growth in the experiment on IGROV1 ovarian is 75.7%; in the experiment with OVCAR-3 ovarian, 86.4%; in the experiment with HS 578T breast, 64.7%; in the experiment with NCI/ADR-RES ovarian, 82.2%.
With `O=C(Nc1ncc(Cc2cccc(C(F)(F)F)c2)s1)c1ccc(-n2cnnn2)cc1`, the growth is 61.2% in the experiment on SR leukemia; 51.5% in the experiment with RPMI-8226 leukemia; 58.5% with OVCAR-8 ovarian; 74.2% with OVCAR-5 ovarian; 33.6% with OVCAR-4 ovarian; 86.4% in the experiment with SK-OV-3 ovarian. The growth is 74.6% with IGROV1 ovarian, 72.1% in the experiment with OVCAR-3 ovarian, 79.3% in the experiment with HS 578T breast and 35.9% in the experiment on NCI/ADR-RES ovarian.
In the case of `c1ccc(Cc2cccc[n+]2C(c2ccccc2)c2ccccc2)cc1`, the growth in the experiment on SR leukemia is 32.4%; in the experiment with RPMI-8226 leukemia it was 12.3%; with OVCAR-8 ovarian it was 57.2%; with OVCAR-5 ovarian, 71.5%; with OVCAR-4 ovarian, 28.2%; with SK-OV-3 ovarian, 52.1%. For the same compound, the growth in the experiment on IGROV1 ovarian is 62.3%; in the experiment on OVCAR-3 ovarian it was 44.6%; in the experiment on HS 578T breast it was 90.6%; in the experiment with NCI/ADR-RES ovarian, 104%.
`Nc1ccc(/C=N/Nc2ccnc3c(N)cccc23)c2cccnc12`: the growth in the experiment on SR leukemia is -28.2% (active); with RPMI-8226 leukemia, -30.3% (active); with OVCAR-8 ovarian it was -30% (active); in the experiment with OVCAR-5 ovarian, 13.9%; in the experiment on OVCAR-4 ovarian, -51.4% (active); in the experiment on SK-OV-3 ovarian it was 97.2%. The growth is 88.4% in the experiment with IGROV1 ovarian, -85.5% (active) in the experiment with OVCAR-3 ovarian, -17% (active) in the experiment on HS 578T breast and 9.25% (active) in the experiment with NCI/ADR-RES ovarian.

(Values after PubChem BioAssay (NCI).)
